KB-3-1 tox: kills parental KB-3-1 adenocarcinoma cells. AID 1347075. KB-3-1 viability, CellTiter-Glo ATP luminescence, 72 h. Potency, µM (titrated, usually from 46.1 µM), hits mostly cytotoxic. hit rate 1.4% among 400,000; note: nearly all actives have a fitted effect of over 60% in size
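Multi-concentration cytotoxicity screen in KB-3-1 cells grown in DMEM lacking phenol red with 10% FBS. After 72 h at 37 °C with compound, ATP-dependent luminescence was recorded.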
KB-V1 MDR tox: KB-V1 MDR subline cytotoxicity; KB-V1 MDR cells viability, CellTiter-Glo, 72 h; Potency, µM (doses to about 46.1 µM), actives largely listed as cytotoxic; hit rate 3.4% among 400,000; note: nearly all actives have a fitted effect of over 60% in size
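Cytotoxicity via CellTiter-Glo luminescence after 72 h compound exposure at 37 degrees C. Cells: drug-selected KB-V1 line, DMEM phenol-red free plus 10% FBS. Compounds tested at multiple concentrations; normalized data fitted to concentration-effect curves.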
HT1080 IDH1KD tx: toxicity to HT-1080 IDH1 knockdown cells (counter line). HT-1080 IDH1 knockdown viability, ATP luminescence, 48 h. Potency, µM (highest dose often 46.1 µM), for inactives: at the top dose activity, negative = toxicity, hits mostly cytotoxic. hit rate 2% among 360,000. AID 686971;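 note: 0% = DMSO wells and -100% = cell-free medium wells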
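Cytotoxicity counter-line: IDH1KD HT-1080, 48 h, CellTiter-Glo. Curves classed by r2, magnitude and activity.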
HT1080NT lethal: kills 2HG-producing HT-1080-NT fibrosarcoma cells | hit rate 1.6% among 360,000 | HT-1080-NT fibrosarcoma viability, CellTiter-Glo ATP luminescence, 48 h | Potency, µM (titrated, usually from 46.1 µM), for the others: top-dose activity, negative = less viability, actives largely listed as cytotoxic;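 note: NT is the 2HG producing partner of a matched IDH1 knockdown line; 0% = DMSO-treated cells and -100% = media-only wells without cells; nearly all actives have a fitted effect of over 55% in size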
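Compounds were tested in concentration-response format on HT-1080-NT cells for 48 hours at 37 degrees C. Cell viability came from CellTiter-Glo luminescence; curves were classified by r2, response magnitude and activity.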
DT40 TDP1 CPT: growth inhibition of DT40 Tdp1-/-;hTDP1 cells with camptothecin (screen for TDP1 inhibitors); chicken DT40 Tdp1-/-;hTDP1 cells + 20 nM CPT, ATP luminescence, 48 h; Potency, µM (titrated, usually from 46.2 µM), inactives show at the highest dose activity change, negative = growth inhibition, hits mostly inhibitors; hit rate 12% among 420,000; note: nearly all actives have a fitted effect of over 55% in size
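Chicken DT40 Tdp1-/- cells stably complemented with human TDP1 were seeded at 400 cells/well in medium containing 20 nM camptothecin, exposed to pin-transferred compounds, and grown at 37 °C for at least 48 hr. Viability was read as ATP luminescence.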
DT40 TDP1 no CPT: qHTS for Inhibitors of human tyrosyl-DNA phosphodiesterase 1 (TDP1): qHTS in cells in absence of CPT | Potency, µM (titrated, usually from 46.2 µM), inactives show top-dose activity change, negative = growth inhibition, most hits filed as inhibitors | hit rate 15% among 420,000 | DT40 Tdp1-/- hTDP1 cells, no CPT, ATP luminescence, 48 h; note: nearly all actives have a fitted effect of over 55% in size
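Stably hTDP1-transfected Tdp1-null chicken DT40 cells were treated with library compounds minus camptothecin and grown for at least 48 hr at 37 °C, after which cellular ATP was quantified by luminescence.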
* = called active by the depositor. Compounds with a hit are over-represented: about 19% of the library has one in this group of screens. Calls come from the whole dose curve; as a rule, active = well fitted curve in the direction sought with a large enough effect; inconclusive = small, poorly fitted or top-dose-only effect, or another doubt; inactive = no such curve, though single readings can be large; an effect the other way counts as inactive or inconclusive. Unless noted, % is set by controls: 0 for no effect and ±100 for the full control effect; potency is the fitted concentration of half-maximal effect.

`O=C(CSc1cn(CC(=O)N2CCCCC2)c2ccccc12)NCc1ccccc1Cl` gave DT40 TDP1 CPT 23µM* and DT40 TDP1 no CPT inconclusive.
For CCOc1cc(C(=O)Nc2cc(C(=O)OC)ccc2C)ccc1OCC(=O)N1CCOCC1 the results were KB-3-1 tox inactive, KB-V1 MDR tox inactive, HT1080 IDH1KD tx 0%, HT1080NT lethal inconclusive, DT40 TDP1 CPT -19% and DT40 TDP1 no CPT -1%.
Screening Cc1sc2nc(CN(Cc3ccccc3)C(=O)NC3CCCCC3)[nH]c(=O)c2c1C returned KB-3-1 tox inactive, KB-V1 MDR tox inactive, HT1080 IDH1KD tx inconclusive, HT1080NT lethal inconclusive, DT40 TDP1 CPT 21µM* and DT40 TDP1 no CPT 18µM*.
For O=C(Nc1ccccc1F)c1cc(S(=O)(=O)N2CCOCC2)ccc1N1CCOCC1 the results were KB-3-1 tox inactive, KB-V1 MDR tox inactive, HT1080 IDH1KD tx 7%, HT1080NT lethal 9%, DT40 TDP1 CPT -8% and DT40 TDP1 no CPT -20%.
`Cc1ccc(C)c(N2CCN(C(=O)Nc3ccc4c(c3)N(C)C(=O)CS4)CC2)c1` gave KB-3-1 tox inactive, KB-V1 MDR tox inactive, HT1080 IDH1KD tx inconclusive, HT1080NT lethal -23%, DT40 TDP1 CPT 21µM* and DT40 TDP1 no CPT 16µM*.
`Cc1ccc(NC(=O)CSCC(=O)Nc2cccc(S(=O)(=O)N3CCCCCC3)c2)cc1` gave KB-3-1 tox inactive, KB-V1 MDR tox inactive, HT1080 IDH1KD tx inconclusive, HT1080NT lethal -19%, DT40 TDP1 CPT 21µM* and DT40 TDP1 no CPT inconclusive.
COc1cccc(/C=N/n2c(SC)nnc2-c2ccccc2)c1O was read as KB-3-1 tox inconclusive, KB-V1 MDR tox inconclusive, HT1080 IDH1KD tx inconclusive, HT1080NT lethal inconclusive, DT40 TDP1 CPT 10µM* and DT40 TDP1 no CPT 16µM*.
Screening CC1(C)CN(C(=S)Nc2ccc(F)cc2F)C1=O returned KB-3-1 tox inactive, KB-V1 MDR tox inactive, HT1080 IDH1KD tx 3%, HT1080NT lethal 4%, DT40 TDP1 CPT 2% and DT40 TDP1 no CPT 15%.
`CCCSc1ccc([C@@H]2[C@@H]3C(=O)N(CC)C(=O)[C@@H]3[C@]3(C(=O)OC)CCCCN23)cc1` gave KB-3-1 tox inactive, KB-V1 MDR tox inactive, HT1080 IDH1KD tx -6%, HT1080NT lethal 0%, DT40 TDP1 CPT 18µM* and DT40 TDP1 no CPT 21µM*.
`Cc1ccc(S(=O)(=O)CCC(=O)OCC(=O)Nc2cccc(S(=O)(=O)N3CCCCC3)c2)cc1` gave KB-3-1 tox inactive, KB-V1 MDR tox inactive, HT1080 IDH1KD tx -8%, HT1080NT lethal -4%, DT40 TDP1 CPT -37% and DT40 TDP1 no CPT inconclusive.
`COc1ccc(-c2c(C)nn3c(C(F)(F)F)cc(C)nc23)cc1OC` gave DT40 TDP1 CPT -28% and DT40 TDP1 no CPT inconclusive.
`COc1ccc(NC(=O)CN2C(=O)COc3ccc(S(=O)(=O)N4CCCCC4)cc32)cc1Cl` gave DT40 TDP1 CPT inconclusive and DT40 TDP1 no CPT 15µM*.
Screening O=C(c1coc(=O)c(Br)c1)N1CCCc2ccccc21 returned KB-3-1 tox inactive, KB-V1 MDR tox inactive, HT1080 IDH1KD tx 0%, HT1080NT lethal 4%, DT40 TDP1 CPT 1.8µM* and DT40 TDP1 no CPT 2.6µM*.
CC1C(=O)CCN(C(C)(C)C)C1C (stereo not given) was read as KB-3-1 tox inactive, KB-V1 MDR tox inconclusive, HT1080 IDH1KD tx 16%, HT1080NT lethal 8%, DT40 TDP1 CPT 3% and DT40 TDP1 no CPT 1%.
Screening N#C/C(=C(/O)CCl)c1nc2c(s1)CCc1ccccc1-2 returned KB-3-1 tox 4.1µM*, KB-V1 MDR tox 15µM*, HT1080 IDH1KD tx inconclusive, HT1080NT lethal inconclusive, DT40 TDP1 CPT 12µM* and DT40 TDP1 no CPT 13µM*.
For C/C(=N\Nc1nc(N)cc(Cl)n1)c1cccc(N)c1 the results were KB-3-1 tox inactive, KB-V1 MDR tox inactive, HT1080 IDH1KD tx 23%, HT1080NT lethal -3%, DT40 TDP1 CPT inconclusive and DT40 TDP1 no CPT inconclusive.
`COc1ccc(OC)c(NS(=O)(=O)c2ccccc2)c1` gave KB-3-1 tox inactive, KB-V1 MDR tox inactive, DT40 TDP1 CPT inconclusive and DT40 TDP1 no CPT -25%.
For CC(C(=O)NC1CCCC1)N1CCN(S(=O)(=O)c2ccc(C(C)(C)C)cc2)CC1 (stereo not given) the results were KB-3-1 tox inactive, KB-V1 MDR tox inconclusive, HT1080 IDH1KD tx 5%, HT1080NT lethal 4%, DT40 TDP1 CPT 21µM* and DT40 TDP1 no CPT 10µM*.
`CCOC(=O)CN1C(=O)C(C)(C)Oc2ccc(C(=O)Nc3ccccc3OC)cc21` gave KB-3-1 tox inactive, KB-V1 MDR tox inactive, HT1080 IDH1KD tx 0%, HT1080NT lethal 9%, DT40 TDP1 CPT 16µM* and DT40 TDP1 no CPT 23µM*.
COCCSc1nc(N)c(NC(=O)c2ccco2)c(=O)[nH]1 was read as KB-3-1 tox inactive, KB-V1 MDR tox inconclusive, HT1080 IDH1KD tx 7%, HT1080NT lethal 7%, DT40 TDP1 CPT 11% and DT40 TDP1 no CPT 12%.
CN1CC(=O)N/C1=N\C(=O)Nc1ccc(O)cc1 was read as KB-3-1 tox inactive, KB-V1 MDR tox inactive, HT1080 IDH1KD tx 1%, HT1080NT lethal -1%, DT40 TDP1 CPT 11% and DT40 TDP1 no CPT 5%.
Screening COC(=O)c1cccc(CSc2nnc(C)s2)c1 returned KB-3-1 tox inactive, KB-V1 MDR tox inactive, HT1080 IDH1KD tx 4%, HT1080NT lethal 5%, DT40 TDP1 CPT -12% and DT40 TDP1 no CPT 2%.
Cc1ccc(Nc2nc3c(s2)CCC3)c(C)c1 was read as KB-3-1 tox inactive, KB-V1 MDR tox inactive, HT1080 IDH1KD tx -7%, HT1080NT lethal -15%, DT40 TDP1 CPT inconclusive and DT40 TDP1 no CPT inconclusive.
Screening COc1cccc(Cn2c(=O)n(CC3CCC(C(=O)NC(C)C)CC3)c(=O)c3sccc32)c1 (stereo not given) returned KB-3-1 tox inactive, KB-V1 MDR tox inactive, DT40 TDP1 CPT -10% and DT40 TDP1 no CPT 3%.

Source: PubChem (National Center for Advancing Translational Sciences (NCATS))
